# TRPML1 blocker = qHTS for Inhibitors of the Human Mucolipin Transient Receptor Potential 1 (TRPML1); Mucolipin-1 (Homo sapiens), Q9GZU1; TRPML1-inducible cells, Ca2+ dye fluorescence, FDSS; stronger effect = lower value; inhibition of EC80 agonist-evoked calcium signal; activity change, negative = inhibition, % (concentration not given with the values); 390,000 compounds, 0.02% hits; in the data active = activity change below about -50%; inconclusive = between about -30% and that limit;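 also: stimulus is agonist 54-4 at its EC80 concentration; % is scaled to controls: 0 for no effect and ±100 for the full control effect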
# Target sequence (Q9GZU1 whole entry, looked up): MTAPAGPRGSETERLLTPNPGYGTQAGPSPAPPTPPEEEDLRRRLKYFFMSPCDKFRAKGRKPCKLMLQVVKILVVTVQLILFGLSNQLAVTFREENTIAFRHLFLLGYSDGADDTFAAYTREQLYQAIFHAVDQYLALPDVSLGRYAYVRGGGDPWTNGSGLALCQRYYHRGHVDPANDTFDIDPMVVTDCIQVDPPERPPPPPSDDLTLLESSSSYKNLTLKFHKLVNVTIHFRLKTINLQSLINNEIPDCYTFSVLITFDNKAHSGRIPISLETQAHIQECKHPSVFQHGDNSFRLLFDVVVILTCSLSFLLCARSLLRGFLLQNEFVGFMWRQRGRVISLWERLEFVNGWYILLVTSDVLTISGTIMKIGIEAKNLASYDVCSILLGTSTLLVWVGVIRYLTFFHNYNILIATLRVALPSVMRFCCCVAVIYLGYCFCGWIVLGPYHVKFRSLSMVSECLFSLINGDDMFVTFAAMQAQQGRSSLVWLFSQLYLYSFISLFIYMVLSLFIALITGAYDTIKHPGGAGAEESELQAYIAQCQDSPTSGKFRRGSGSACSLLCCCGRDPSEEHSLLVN
#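 TRPML1-DL cells, Tet-induced overnight (~16 h, 37 °C) at 1,500 cells/well, were loaded with Ca8 no-wash dye plus quencher for 45-90 min at room temperature. Compounds were pinned during FDSS kinetic reading; agonist 54-4 at EC80 (4 uM final) then added.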
# GLP1R inv ag = qHTS of GLP-1 Receptor Inverse Agonists (Inhibition Mode). Potency, µM (highest dose often 38.3 µM), for inactives: at the top dose activity change, negative = inhibition, actives largely listed as inhibitors. HEK293 GLP-1R CRE-luciferase, luminescence, 24 h; GLP-1R form is constitutively active. AID 624417, 2012. 410,000 compounds, 1.6% hits. Glucagon-like peptide 1 receptor (Homo sapiens), P43220; also: potency is read from the fitted curve at half-maximal effect; % is scaled to controls: 0 for no effect and ±100 for the full control effect; nearly all actives have a fitted effect of over 55% in size
#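 GLP-1R inverse agonism mode: basal reporter luminescence in engineered HEK293 cells measured after one day of compound exposure at 37 deg C, with a 12 min room-temperature detection step.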
# TRPML1 ag = qHTS for Agonists of the Human Mucolipin Transient Receptor Potential 1 (TRPML1). Mucolipin-1 (Homo sapiens), Q9GZU1. TRPML1-expressing cells, Ca2+ dye fluorescence, FDSS. activation, % (concentration not given with the values). 410,000 compounds, 0.12% hits. AID 624414, 2012; in the data active = activation above about 50%; inconclusive = mostly about 30% to 49%; also: 0% is about no effect
#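 Cells: TRPML1-DL, 1X Tet inducer, ~16 h at 37 degrees C/5% CO2. Dye: ABD Ca8 no-wash + quencher, 45-90 min RT. Read: 10 s baseline, compound add, 110 s agonist phase; 54-4 EC80 (4uM final), 110 s antagonist phase.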
# GLP-1R agonist = qHTS of GLP-1 Receptor Agonists; Glucagon-like peptide 1 receptor (Homo sapiens), P43220; HEK293 GLP-1R CRE-luciferase, luminescence, 4-6 h; cells express a hypersensitive GLP-1R form; Potency, µM (doses to about 45.6 µM), inactives show top-dose activation, hits mostly activators; 380,000 compounds, 0.007% hits; AID 624172, 2012; also: potency is read from the fitted curve at half-maximal effect; % of control where 0% means no effect
# GLP1R cytotox = qHTS of GLP-1 Receptor Inverse Agonists: Cytotox Screen; HEK293 cAMP-luciferase reporter cells, luminescence, 24 h; Potency, µM (highest dose often 38.3 µM), inactives show at the highest dose activity change, negative = inhibition, actives largely listed as inhibitors; 410,000 compounds, 0.13% hits;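 also: loss of luciferase light is scored as toxicity; potency is read from the fitted curve at half-maximal effect; % is scaled to controls: 0 for no effect and ±100 for the full control effect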
#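 MLSMR compounds, 24 hr on cells at 37 deg C/5% CO2; luminescence after luciferase reagent (12 min RT). Inhibition counted as the undesired cytotoxic outcome.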
# * = called active by the depositor; ? = inconclusive; · = not tested or not shown; [ ] = remark or other dose. Only some compounds are listed: those with a hit (about 1.8% of all), similar ones and a draw of the others. Unless noted, calls follow the shape of the dose curve; as a rule, active = well fitted curve in the direction sought with a large enough effect; inconclusive = small, poorly fitted or top-dose-only effect, or another doubt; inactive = no such curve, though single readings can be large; an effect the other way counts as inactive or inconclusive.
SMILES,TRPML1 blocker,GLP1R inv ag,TRPML1 ag,GLP-1R agonist,GLP1R cytotox
CNc1ccc2c3c(cccc13)C(=O)N(C)C2=O,-13.4,35.2%,78.3*,-4.9%,422.7%
O=C1NC(=O)C(=Cc2cccc(OCCOc3ccccc3)c2)C(=O)N1,3.0,?,3.2,-5.5%,-3.6%
COC(=O)C1=C(c2ccc(-c3ccccc3)c(F)c2)C[C@@H]2CC[C@H]1N2C(=O)N1CCC(O)CC1,2.7,12.6µM*,-0.5,-4.5%,-42.4%
C=C1C(=O)OC2CC1C(O)CC(C)=CCCC(C)=CC(O)CC2C (stereo unspecified),3.8,2.24µM*,1.1,-11.5%,?
CCC(C)N1CCN(C(=O)COc2ccc3ccccc3c2)CC1 (stereo unspecified),-2.0,?,-0.5,7.4%,-8.8%
CNCC[C@H](Oc1cccc2ccccc12)c1cccs1,7.5,11.2µM*,0.8,-1.3%,-13.0%
COc1cc(CCN)c(OC)cc1Br,·,·,·,-3.7%[96 µM],·
CN(C)C(=O)O/N=C(\N)COc1ccc(C(C)(C)C)cc1,15.3,?,0.2,-8.6%,3.16µM*
COc1ccc(CCNC(=O)N2c3ccccc3Sc3ccccc32)cc1,2.0,7.94µM*,2.5,7.1%,-18.0%
CCC(C)NCCOc1ccc(C(C)(C)c2ccccc2)cc1 (stereo unspecified),15.1,5.01µM*,-0.3,8.7%,?
CCOC(=O)[C@]12Cc3ccc(C)cc3[C@H]1N(C1CCCCC1)C(=O)c1ccccc12,·,?,1.3,-12.7%,?
ClCCN(CCCl)/C(=C\c1ccccc1)c1ccnc2ccccc12,·,·,22.7,·,·
O=C(Nc1ncccc1O)c1ccc(S(=O)(=O)NCc2ccco2)cc1,14.1,45.6%,-0.3,9.4%,21.7%
CCn1nc(-c2ccccc2)nc2c(=O)n(C)c(=O)nc1-2,-1.3,5.01µM*,3.3,-25.6%,?
C[C@@H]1CN([C@H](C)CO)C(=O)c2cc(NC(=O)Nc3ccc(C(F)(F)F)cc3)ccc2O[C@H]1CN(C)S(=O)(=O)c1cccs1,-3.3,?,0.6,-3.6%,?
COc1cccc(-c2nc3c(C#N)c[nH]n3c2NC2CCCCC2)c1OC,42.8,8.0%,1.7,·,?
CN(Cc1ccccc1)C(=O)c1ccc(NC(=O)C2CCN(C(=O)OC(C)(C)C)CC2)cc1,-15.8,5.01µM*,1.5,-0.5%,14.1%
O=S(=O)(c1ccc(Cl)c(NC(=S)N/N=C/c2ccc(O)cc2)c1)N1CCOCC1,-4.7,?,-0.7,-60.0%,10µM*
Cc1ccc(NC(=O)N(Cc2ccc3c(c2)OCO3)C2CCN(Cc3ccccc3)CC2)cc1Cl,-12.5,12.6µM*,4.2,·,-25.0%
C=CCn1cccc(/C=C/C(=O)c2ccc(C(C)(C)C)cc2)c1=S,43.8,12.6µM*,-0.1,-20.7%,?
CC1CCC(NC(=O)CN2CCN(S(=O)(=O)c3ccc(Br)s3)CC2)CC1 (stereo unspecified),-7.3,10µM*,0.1,-0.6%,?
CC(=O)OC1CC(OC2C(O)CC(OC3C(O)CC(O[C@H]4CC[C@]5(C)C6CC[C@]7(C)[C@@H](C8=CC(=O)OC8)[C@@H](O)C[C@]7(O)[C@@H]6CC[C@@H]5C4)OC3C)OC2C)OC(C)C1OC1OC(CO)C(O)C(O)C1O (stereo partly specified),·,·,·,-11.5%,·
CNc1cc(Cl)c2nonc2c1[N+](=O)[O-],-17.7,?,2.2,-10.7%,7.94µM*
[Cl-].[Cl-].[Hg+2],·,·,·,-7.5%,·
Cc1cccc2sc(NNC(=O)c3cc(-c4cccs4)nc4ccccc34)nc12,-6.2,?,-0.8,-8.2%,?
SMILES,TRPML1 blocker,GLP1R inv ag,TRPML1 ag,GLP-1R agonist,GLP1R cytotox
Nc1nc(CCl)nc(N(c2ccccc2)c2ccccc2)n1,5.5,?,1.4,?,?
CN(C)CCN(C(=O)c1cc(Cl)sc1Cl)c1nc2ccc(F)cc2s1,-5.4,?,0.2,-10.1%,-11.6%[1.53 µM]
COC(=O)c1ccc(Cl)c(NC(=O)CN2CCN(Cc3ccccc3)CC2)c1,11.4,?,0.2,-7.6%,-6.7%
O=C(Nc1ccc(OC(F)(F)F)cc1)C1CCN(S(=O)(=O)c2cccs2)CC1,3.9,5.01µM*,3.0,·,-26.0%
CCn1cc2nc(SCc3cccc(C(F)(F)F)c3)n(Cc3ccc(OC)cc3)c(=O)c2n1,31.2,?,0.4,·,-6.3%
Cc1ccc(NCc2cccn2-c2nnc(N3CCC(C(=O)NCc4ccc(OC(C)C)cc4)CC3)s2)cc1,41.1,10µM*,0.3,·,-15.9%
O=C(COC(=O)Cc1ccccc1)Nc1cc(S(=O)(=O)N2CCOCC2)ccc1N1CCCC1,-0.7,26.5%,-0.3,-3.4%,-1.0%
CCCCCCOc1ccc(CN2CCN(CCO)CC2)cc1,6.1,2.51µM*,-0.1,-5.0%,4.6%
CCOc1ccc(N(Cc2ccc(C(=O)O)cc2)S(=O)(=O)c2ccc(C)cc2)cc1,13.7,?,1.1,-2.3%,?
CC(=O)Nc1ccc(OC(=O)N2CCN(/[N+]([O-])=N/Oc3ccc([N+](=O)[O-])cc3[N+](=O)[O-])CC2)cc1,-3.4,·,3.5,·,·
C[C@@H]1CCCCO[C@@H](CN(C)Cc2ccc(C(F)(F)F)cc2)[C@@H](C)CN([C@H](C)CO)C(=O)c2cc(N(C)C)ccc2O1,22.1,?,-0.7,-3.2%,?
Cn1c(N)c(C(=O)COC(=O)c2cc(S(=O)(=O)N3CCOCC3)ccc2F)c(=O)n(C)c1=O,23.2,-20.3%,0.2,-1.0%,?
COc1ccc2[nH]c(C)c(CCNCc3cn(C)c4ccccc34)c2c1,2.0,2.82µM*,-0.1,-4.4%,?
CC(C)c1cc(C(=O)OCC(=O)NC(=O)NCc2ccco2)c(O)c(C(C)C)c1,-11.1,3.55µM*,1.1,5.0%,?
CCOC(=O)[C@]12Cc3ccc(C)cc3[C@H]1N(C1CCCCC1)C(=O)c1cc(OC)ccc12,·,?,-0.2,-12.0%,11.2µM*
COC(=O)C1=C(c2cccc(OCc3ccccc3)c2)C[C@@H]2CC[C@H]1N2C(=O)NCc1ccccc1,11.7,-7.1%,1.7,6.8%,?
N#CC1=C(N)NC(SCC(=O)Nc2ccc(Br)cc2)=C(C#N)C12CCCCC2,15.9,7.94µM*,0.1,-0.7%,?
C=C1C(=O)OC2CC(C)C3C=CC(=O)C3(C)C(O)C12 (stereo unspecified),-5.9,?,0.9,-33.7%,-64.7%
